In assay [1] the target is Thyrotropin receptor (Homo sapiens) (UniProt P16473). Briefly: qHTS assay to identify small molecule agonists of the thyroid stimulating hormone receptor (TSHR) signaling pathway (AID 1224843). Note: nearly all actives have a fitted effect of over 45% in size. As to conditions: TSHR-HEK293 cells, cAMP HTRF, agonist mode, 30 min; series mostly up to 92.4 µM. Summed up: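 Cell line HEK293 with TSHR; density 800/well. Exposure 30 min RT. Readout HTRF cAMP (cAMP-d2/anti-cAMP-cryptate), 1 h RT before reading.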
Thyrotropin receptor (Homo sapiens), sequence (P16473 whole entry, looked up): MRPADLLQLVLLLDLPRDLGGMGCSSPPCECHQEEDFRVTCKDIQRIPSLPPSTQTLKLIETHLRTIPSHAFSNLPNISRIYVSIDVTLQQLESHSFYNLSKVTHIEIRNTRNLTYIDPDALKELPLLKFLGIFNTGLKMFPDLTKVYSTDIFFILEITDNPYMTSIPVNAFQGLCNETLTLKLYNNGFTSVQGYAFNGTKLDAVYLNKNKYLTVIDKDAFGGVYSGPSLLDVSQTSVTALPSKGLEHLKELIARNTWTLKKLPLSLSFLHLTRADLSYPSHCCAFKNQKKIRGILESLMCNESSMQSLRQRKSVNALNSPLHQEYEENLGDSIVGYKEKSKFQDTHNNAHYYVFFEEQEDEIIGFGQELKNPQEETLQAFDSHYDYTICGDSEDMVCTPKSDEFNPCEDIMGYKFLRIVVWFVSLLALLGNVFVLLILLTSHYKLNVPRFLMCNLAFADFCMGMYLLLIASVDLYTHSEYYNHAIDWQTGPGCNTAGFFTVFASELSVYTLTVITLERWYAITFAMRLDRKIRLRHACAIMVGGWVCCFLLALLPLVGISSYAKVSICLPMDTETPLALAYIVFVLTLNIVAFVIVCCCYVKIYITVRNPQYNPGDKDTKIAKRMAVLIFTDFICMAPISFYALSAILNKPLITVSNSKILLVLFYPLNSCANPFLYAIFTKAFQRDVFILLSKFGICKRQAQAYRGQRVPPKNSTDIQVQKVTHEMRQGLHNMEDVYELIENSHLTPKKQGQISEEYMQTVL

A short description of assay [2]: qHTS assay to identify small molecule agonists of the hypoxia (HIF-1) signaling pathway - cell viability counter screen (AID 1224844). Note: nearly all actives have a fitted effect of over 50% in size. Note: potency is the fitted concentration of half-maximal effect. To be noted: HRE-bla ME-180 viability, CellTiter-Glo luminescence, 17 h; series mostly up to 76.8 µM. The method in brief: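 Tox21 10K compounds were added to HRE-bla ME-180 cells (0.5% dialyzed FBS) and incubated 17 hrs at 37C; ATP-based CellTiter-Glo luminescence then reported cell viability in the same wells.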

Assay [3] in a line: qHTS assay to identify small molecule agonists of H2AX (AID 1224845; active = well fitted activation curve with a large enough effect in the signal ratio in the repeat runs, not every such curve was filed as active; the % refers to the signal ratio). To be noted: CHO-K1 phospho-H2AX Ser139 HTRF, 3 h; series mostly up to 154 µM. Summed up:
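Wild-type CHO-K1 cells plated overnight, then exposed 3 hr at 37C to compounds at 15 concentrations (0.76% DMSO). Lysed, then HTRF anti-pH2AX(S139)-cryptate/anti-H2AX-d2 detection after 24 hr at room temperature; emissions 665 and 620 nm.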

Assay [4] in a line: qHTS assay to identify small molecule agonists of the hypoxia (HIF-1) signaling pathway (AID 1224846; active = well fitted activation curve with a large enough effect in the signal ratio in the repeat runs, not every such curve was filed as active; the % refers to the signal ratio). As to conditions: HRE-bla ME-180 cells, beta-lactamase ratio, 17 h; series mostly up to 76.8 µM. Summed up: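 Steps: seed ME-180 HRE-bla cells (2,000/well, 0.5% dialyzed FBS); incubate 5 hrs at 37C; pin-transfer compounds or DMSO; incubate 17 hrs; add LiveBLAzer B/G substrate CCF4-AM; measure reporter activation by FRET.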

Assay [5] in a line: qHTS assay to identify small molecule agonists of H2AX - cell viability counter screen (AID 1224847). Note: top concentration of the series differs between compounds; nearly all actives have a fitted effect of over 30% in size. To be noted: CHO-K1 viability, CellTiter-Glo luminescence, 3 h; series mostly up to 154 µM. Summed up: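 Cells plated first: CHO-K1, 1000 per well in 10% FBS medium, incubated overnight at 37C. Then 15-point compound titration added (final DMSO 0.76%) for 3 hr. Finally CellTiter-Glo added and luminescence read.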

A short description of assay [6]: qHTS assay to identify small molecule antagonists of the estrogen related receptor (ERR) signaling pathway from Tox21 library (AID 1224848; active = well fitted curve in the direction sought with a large enough effect in the repeat runs; an effect the other way counts as inactive or inconclusive; note: nearly all actives have a fitted effect of over 50% in size; note: potency is the fitted concentration of half-maximal effect). To be noted: ERR reporter cell line, luciferase antagonist mode, 18 h; series mostly up to 92.4 µM. The method in brief:
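Screening used an ERR reporter line supplied by NTP, exposed for 18 h at 37 C to library compounds delivered in DMSO. Signal was luciferase luminescence developed with ONE-Glo at room temperature for 30 min.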

The nature of assay [7]: qHTS assay to identify small molecule agonists of the estrogen related receptor (ERR) signaling pathway from Tox21 library (AID 1224849). Note: nearly all actives have a fitted effect of over 15% in size. As to conditions: ERR reporter cell line, ONE-Glo luciferase, 18 h; at 92.4 µM (top of the series) unless noted. Summed up:
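Agonist signal is luciferase luminescence from an ERR reporter cell line treated 18 h at 37 C with DMSO-dissolved compounds, read 30 min after ONE-Glo addition at room temperature.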

The nature of assay [8]: qHTS RealTime-Glo MT Cell Viability Assay in HepG2 cells - 24 hour (AID 1224867; active = well fitted curve in the direction sought with a large enough effect in the repeat runs; an effect the other way counts as inactive or inconclusive; note: nearly all actives have a fitted effect of over 50% in size; note: potency is the fitted concentration of half-maximal effect). As to conditions: RealTime-Glo luminescence; series mostly up to 76.8 µM. The method in brief:
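Compound treatment began 5 h after plating HepG2 cells (600/well) with NanoLuc luciferase and prosubstrate. Plates stayed at 37 C for 40 h; luminescence was captured at six time points, 0 h through 40 h.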

Assay [9] can be described thus: qHTS RealTime-Glo MT Cell Viability Assay in HEK293 cells - 32 hour (AID 1224868; active = well fitted curve in the direction sought with a large enough effect in the repeat runs; an effect the other way counts as inactive or inconclusive; note: nearly all actives have a fitted effect of over 50% in size; note: potency is the fitted concentration of half-maximal effect). As to conditions: RealTime-Glo luminescence; series mostly up to 76.8 µM. Summed up: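 Quantitative high-throughput screen of the Tox21 10K library in HEK293: cells and RealTime-Glo reagents plated together, compound added at 5 h, luminescence monitored through 40 h at 37 C.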
Assay [10] is described as follows: A CellTox Green Cytotoxicity Assay to monitor cytotoxicity in HEK293 cells - 0 hour (AID 1224869; active = well fitted curve in the direction sought with a large enough effect in the repeat runs; an effect the other way counts as inactive or inconclusive; note: nearly all actives have a fitted effect of over 50% in size). To be noted: CellTox Green fluorescence; series mostly up to 76.8 µM. The method in brief: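 Cytotoxicity was tracked continuously in HEK293 cells by a DNA-binding dye excluded from viable cells. Compounds were transferred in DMSO 5 h after seeding; fluorescence was recorded at intervals up to 40 h.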

Values without a mark were called inactive. Records with an inconclusive call do not appear. Active and inactive are the calls of the source. Unless noted, calls come from the whole dose curve.
% is set by controls: 0 for no effect and ±100 for the full control effect.

In the case of `CC(=O)Oc1ccc([N+](=O)[O-])cc1CCl`, the Potency entry in assay [1], in assay [3], in assay [5], in assay [6], in [8] and in [10] was “inactive” throughout. Further, the figures for the Potency in assay [2] and in assay [9] were 49 µM (active) and 3.89 µM (active), respectively. The result in [4] was inactive. The activity change, positive = activation in assay [7] is -12.3%.

Regarding `Cc1ccco1`, the Potency result in [1], in assay [2], in assay [3], in assay [5], in assay [8] and in assay [9] was “inactive” each time. Also, the Potency result in assay [10] was “inactive”. In addition, in [4], the result was inactive.

Consider `COC(=O)CCS`, for which the Potency entry in [1], in assay [2], in assay [3], in assay [5], in assay [8] and in assay [9] was “inactive” each time. The Potency result in assay [10] is “inactive”. In assay [4], the outcome was inactive.

Turning to `C=C(C)C(=O)OCCCCCCCCCCCCC`, the Potency result in [1], in assay [2], in [3], in [5], in [8] and in assay [9] was “inactive” throughout. Also, the Potency result in assay [10] was “inactive”. Further, in [4], the result was inactive.

Consider `Cc1cc(C)cc(N)c1`, for which the Potency result in assay [1], in assay [2], in assay [3], in assay [5], in assay [8] and in assay [9] was “inactive” in each case. In addition, in [10], the Potency result was “inactive”. In assay [4], the result was inactive.

Turning to `CCCCCCCCOc1ccc(C(=O)O)cc1`, the Potency result in assay [1], in assay [2], in assay [3], in assay [5], in [8] and in assay [9] was “inactive” each time. Further, in [10], the Potency result is “inactive”. In addition, the outcome in [4] was inactive.

In the case of `Cc1ccc(C(C)(C)O)cc1`, the Potency entry in assay [1], in [2], in [3], in assay [5], in assay [8] and in assay [9] was “inactive” in each case. Also, the Potency result in assay [10] is “inactive”. Also, in [4], the result was inactive.

In the case of `NC1[C@H]2CN(c3nc4c(cc3F)c(=O)c(C(=O)O)cn4-c3ccc(F)cc3F)C[C@@H]12` (stereo not given in full), the Potency result in assay [1], in assay [2], in [3], in [5], in [6] and in assay [8] was “inactive” in each case. Also, the Potency entry in [9] and in [10] was “inactive” in each case. Moreover, the result in assay [4] was inactive. Besides, the activity change, positive = activation in assay [7] is 59.2% [at 42.5 µM] (active).

Take `O=c1[nH]ncc2ccccc12`: the Potency result in [1], in assay [2], in [3], in [5], in assay [8] and in assay [9] was “inactive” throughout. In addition, in assay [10], the Potency entry was “inactive”. In addition, the outcome in [4] was inactive.

On to `CC(C)C[C@H](NC(=O)[C@H](CCc1ccccc1)NC(=O)CN1CCOCC1)C(=O)N[C@@H](Cc1ccccc1)C(=O)N[C@@H](CC(C)C)C(=O)[C@@]1(C)CO1`, for which the Potency result in assay [1], in assay [3], in [5] and in [10] was “inactive” in each case. Also, the Potency was 0.213 µM (active) in assay [2], 0.0596 µM (active) in assay [6], 0.0674 µM (active) in assay [8] and 0.0379 µM (active) in assay [9]. The result in assay [4] was inactive. Besides, the activity change, positive = activation in assay [7] was -67.1% [at 42.5 µM].

`CC(O)c1ccccc1` (stereo not given): the Potency result in assay [1], in assay [2], in [3], in assay [5], in assay [8] and in assay [9] was “inactive” each time. In [10], the Potency result is “inactive”. Besides, in assay [4], the result was inactive. The activity change, positive = activation in assay [7] is 5.42%.

Consider `O=C(OC(=O)c1ccccc1)c1ccccc1`, for which the Potency entry in [1], in assay [2], in assay [3], in assay [5], in [8] and in [9] was “inactive” throughout. In addition, the Potency result in assay [10] is “inactive”. Besides, in assay [4], the outcome was inactive.

Turning to `CC(C)=CC(=O)C=C(C)C`, the Potency result in assay [1], in [2], in assay [3], in assay [5], in [8] and in assay [9] was “inactive” in each case. In [10], the Potency result was “inactive”. Moreover, in assay [4], the result was inactive. Moreover, the activity change, positive = activation in assay [7] was 0.257%.

Take `CCCCCCCCN`: the Potency entry in assay [1], in [2], in assay [3], in assay [5], in [8] and in assay [9] was “inactive” throughout. Also, in [10], the Potency result is “inactive”. The result in [4] was inactive.

For `CCc1ccccc1`, the Potency entry in assay [1], in assay [2], in assay [3], in assay [5], in assay [8] and in [9] was “inactive” in each case. The Potency entry in assay [10] was “inactive”. Also, the result in [4] was inactive.

`CCCCCCCCCCC(=O)O`: the Potency entry in [1], in assay [2], in assay [3], in assay [5], in assay [8] and in [9] was “inactive” throughout. In addition, the Potency result in [10] is “inactive”. Further, in [4], the result was inactive.

Regarding `CNC(=O)c1cnn(-c2nc(N)c3ncn([C@@H]4O[C@H](CO)[C@@H](O)[C@H]4O)c3n2)c1`, the Potency entry in assay [1], in assay [2], in assay [3], in assay [5], in assay [8] and in assay [9] was “inactive” throughout. For the same compound, the Potency entry in assay [10] is “inactive”. In addition, the outcome in assay [4] was inactive.

`N#[N+]c1ccc2c(S(=O)(=O)[O-])cccc2c1O`: the Potency result in [1], in [2], in assay [5], in [6], in assay [8] and in [9] was “inactive” each time. Also, the Potency entry in assay [10] is “inactive”. Besides, in assay [4], the outcome was inactive. Further, the activity change, positive = activation in [7] is -0.985%.

Regarding `COc1ccccc1Oc1c(NS(=O)(=O)c2ccc(C(C)(C)C)cc2)nc(-c2ncccn2)nc1OCCO`, the Potency result in assay [1], in assay [2], in [3], in assay [8], in assay [9] and in assay [10] was “inactive” throughout. Also, the result in assay [4] was inactive. Also, the activity change, positive = activation in [7] is -21.1% [at 42.5 µM].

For the compound `CC(C)C=O`, the Potency result in assay [1], in assay [2], in [3], in [8], in [9] and in assay [10] was “inactive” in each case. In addition, the result in assay [4] was inactive. Moreover, in assay [7], the activity change, positive = activation was 0.557%.

Turning to `CC(C)=CCC/C(C)=C/CC/C(C)=C/CCC(=O)OC/C=C(\C)CCC=C(C)C`, the Potency result in assay [1], in assay [2], in assay [3], in [8], in assay [9] and in assay [10] was “inactive” throughout. In addition, in assay [4], the outcome was inactive. For the same compound, in assay [7], the activity change, positive = activation was -0.27% [at 42.5 µM].

For the compound `O=C1c2ccccc2C(=O)C1c1nc2ccccc2c(Br)c1O`, the Potency result in assay [1], in assay [2], in assay [3], in [5], in assay [8] and in [9] was “inactive” throughout. Moreover, the Potency entry in [10] is “inactive”.

On to `NNC(=O)CP(=O)(c1ccccc1)c1ccccc1`, for which the Potency result in [1], in assay [2], in assay [3], in assay [8], in assay [9] and in assay [10] was “inactive” throughout. The outcome in assay [4] was inactive.

In the case of `CC(C)c1nc(CN(C)C(=O)N[C@H](C(=O)N[C@@H](Cc2ccccc2)C[C@H](O)[C@H](Cc2ccccc2)NC(=O)OCc2cncs2)C(C)C)cs1`, the Potency result in [1], in assay [3], in assay [8] and in assay [10] was “inactive” throughout. Further, the Potency in [2] was 9.52 µM (active); in assay [6] it was 21.1 µM (active); in assay [9] it was 21.3 µM (active). The result in assay [4] was inactive. Further, the activity change, positive = activation in [7] was -41.1% [at 42.5 µM].

For the origin of these results see PubChem BioAssay (Tox21).
